Compound activity: PubChem, National Center for Advancing Translational Sciences (NCATS)
Sampled rows, rich in hits. Any-hit rate of the full collection: about 2.7%.
Tau fluor cs: Counterscreen qHTS for Inhibitors of Tau Fibril Formation, Fluorescence Polarization; tau K18 P301L Alexa594 fluorescence, heparin fibrillization; Potency, µM (highest dose often 57.7 µM), for the others: at the highest dose activity change, negative = decrease; 280,000 tested, 0.93% active; AID 1463, 2008; further: potency means the concentration at half of the fitted maximal effect; nearly all actives have a fitted effect of over 55% in size
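Human K18 P301L tau (15 uM unlabeled plus 0.24 uM Alexa 594-labeled, final) in 100 mM sodium acetate pH 7 was mixed with compound and 20 uM heparin and incubated 6 hr at 37 C.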
Tau fibril FP: qHTS for Inhibitors of Tau Fibril Formation, Fluorescence Polarization | 280,000 tested, 0.39% active | AID 1468, 2008 | Potency, µM (doses to about 57.7 µM), for the others: at the highest dose activity, negative = inhibition, hits mostly inhibitors | K18 P301L tau heparin fibrillization, Alexa594 FP, 6 h; further: potency means the concentration at half of the fitted maximal effect; nearly all actives have a fitted effect of over 55% in size
Target sequence (P10636 561-689 P618L limits assumed): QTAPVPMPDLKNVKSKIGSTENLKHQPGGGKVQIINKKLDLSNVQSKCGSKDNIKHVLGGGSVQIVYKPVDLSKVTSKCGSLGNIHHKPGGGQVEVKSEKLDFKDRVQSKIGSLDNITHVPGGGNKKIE
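Compound effects on tau fibrillization are measured by Alexa 594 fluorescence polarization (ex 555, em 632 nm). K18 P301L tau is used at 15 uM with 0.24 uM labeled tracer, and 20 uM heparin induces aggregation over 6 hr at 37 C.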
Coupling enz: qHTS Assay for Inhibitors of Fructose-1,6-bisphosphate Aldolase from Giardia Lamblia: Coupling assay counterscreen | coupling enzyme system counterscreen, AmpLite Red fluorescence | activity change, negative = inhibition, % at 58.2 µM, hits read low | 290,000 tested, 0.67% active; in the data active means activity change below about -30%
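Final compound at 57.5 uM, incubated 10 min at RT with coupling enzyme reagent (glyceraldehyde-3-phosphate), then 20 min with substrate and AmpLite Red detection. Fluorescence read at 525/598 nm; tests interference with the coupling assay, not aldolase inhibition.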
Tau fibril ThT: qHTS for Inhibitors of Tau Fibril Formation, Thioflavin T Binding | Microtubule-associated protein tau (Homo sapiens), P10636 | recombinant tau K18 P301L, heparin-induced fibrillization, ThT fluorescence | Potency, µM (titrated, usually from 57.4 µM), inactives show top-dose activity, negative = inhibition, usual class: inhibitors | 270,000 tested, 2.1% active | AID 1460, 2008; further: potency means the concentration at half of the fitted maximal effect; nearly all actives have a fitted effect of over 55% in size
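ThT emission at 510 nm, taken 1 hr after adding 30 uM dye, quantifies aggregates formed when 20 uM heparin acts on human tau K18 P301L for 6 hr at 37 C.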
An asterisk follows results filed as active; ? = inconclusive; . = no result given; ! = a repeat was not active; [ ] = dose if it differs, or a comment. Unless noted, the call rests on the fitted dose curve; in most records, active means well fitted curve in the direction sought with a large enough effect; inconclusive means small, poorly fitted or top-dose-only effect, or another doubt; inactive means no such curve, though single readings can be large; an effect the other way counts as inactive or inconclusive. On the % scale 0 is the no-effect control and ±100 the full control effect.

SMILES | Tau fluor cs | Tau fibril FP | Coupling enz | Tau fibril ThT
COc1ccc(COc2cc(-c3cccc(OC)c3)nc3ccc(NC(=O)c4ccc(OC)cc4)cc23)cc1 | ? | ? | 1.4 | ?
CCCCn1c(SCC(=O)Nc2ccc(OC)cc2)nc2ccc(N3CCOCC3)cc2c1=O | -28.4% | 11.9% | -31.6* | ?
Cc1ccc(NC(=O)CSc2nsc(SCC(=O)Nc3ccc(C)cc3C)c2C#N)c(C)c1 | -1.0% | -10.4% | 0.6 | 8.1%
O=C(CN1c2ccccc2Sc2ccccc21)NNC(=O)Nc1ccc(Cl)c(Cl)c1 | 5.01µM*[quencher] | ? | 0.4 | ?
CC(C)NC(=O)c1ccc(Cn2c(SCC(N)=O)nc3ccccc3c2=O)cc1 | 6.6% | 1.7% | . | 11.0%
Cn1c(O)c(N=NC(=O)c2ccccc2O)c2ccccc21 | -10.7% | 8.1% | -2.4 | 12.6µM*
O=C(/C=C/Nc1ccccc1)c1ccccc1 | -4.7% | 3.9% | 1.1 | -1.1%
O=c1c2cc(N3CCOCC3)ccc2[nH]c(=S)n1CCCN1CCCCC1 | -6.7% | -0.7% | -38.1* | -9.5%
O=c1c(N2CCc3ccccc3C2)csc2ccccc12 | -20.9% | 0.1% | . | 14.1µM*
CC1=NN(c2ccccc2)C(=O)/C1=C/C=C/C=C/N(C)C | -27.2% | -5.4% | -9.0 | 15.8µM*
Cc1ccccc1N(C(=O)CNC(=O)c1ccco1)C(C(=O)NC1CCCC1)c1ccncc1 (configuration not stated) | . | . | -2.0 | .
CCOc1ccc(C(=O)Nc2ccccc2C(=O)OCc2cc(=O)n3nc(C4CC4)sc3n2)cc1 | 1.4% | 6.9% | . | 2.7%
N#C/C(=C\c1cc2ccccc2nc1N1CCOCC1)C(=O)Nc1ccc(N2CCOCC2)cc1 | ? | -5.6% | -0.3 | 14.1µM*
CCOC(=O)c1cnc2c(N=Nc3cccc(Cl)c3)c(N)nn2c1N | -12.6% | -2.6% | 0.6 | 2.51µM*
CN1CCN(C(=S)C(=O)Nc2ccc(Br)cc2)CC1 | -20.4% | ? | -36.6* | ?
Cc1cc(C(=O)N/N=C/c2c(C)[nH]c3ccccc23)n[nH]1 | ? | ? | -0.5 | .
N#CC1=C2SCN(Cc3ccco3)CN2C(=O)CC1c1ccc(Cl)cc1 (configuration not stated) | -20.9% | ? | -5.2 | 17.8µM*
O=C(O)CCN1C(=O)/C(=C/c2ccc(-c3nc4ccccc4s3)o2)SC1=S | -25.5% | -5.0% | -1.7 | 1.26µM*
COCCn1c(=O)c(-c2cccs2)nc2cnc(Oc3ccccc3)nc21 | . | . | -8.5 | .
CCc1ccccc1Nc1nn2c(=O)c3ccc(C(=O)NC4CCCCC4)cc3nc2s1 | -14.6% | -13.8% | . | 2.6%
Cc1cc(C)c2c(=O)[nH]c(SCc3ccc([N+](=O)[O-])cc3)nc2n1 | -15.9% | -7.2% | -3.4 | -11.9%
COc1ccc(-c2cn3cc(C)ccc3n2)cc1F | -10.1% | -12.8% | -34.4* | ?
CCC(=O)C1=C(c2ccc(OC)c(OC)c2)N(C(=O)CC)n2c(nnc2-c2ccc(C)cc2)S1 | -24.1% | -10.1% | . | -17.8%
O=C1OC(c2ccccc2)=C/C1=C/c1cccs1 | ? | ? | 2.1 | 3.16µM*
COCC(=O)N1CCC2(CCN(Cc3ccccc3)CC2)CC1 | . | . | 1.5 | .
SMILES | Tau fluor cs | Tau fibril FP | Coupling enz | Tau fibril ThT
COc1ccc(-c2cc(=O)n(-c3nc4ccccc4[nH]3)[nH]2)cc1 | ? | -17.4% | -5.3 | 31.6µM*
O=C1C=C(NCc2ccccc2)c2ccccc2C1=O | -24.6% | ? | -86.7* | 14.1µM*
NC(=O)c1cccc(-c2cc(Nc3ccc(OC(F)(F)F)cc3)ncn2)c1 | ? | 28.2µM* | 0.8 | ?
CCOC(=O)c1c(C)oc2c1c(C=NCc1ccccn1)c(O)c1ccccc12 | ? | -7.8% | -53.0* | 12.6µM*
Cc1ccoc1C(=O)NCCNc1ccc(Cl)cc1[N+](=O)[O-] | -23.8% | 4.3% | -4.3 | 11.2µM*
Brc1ccc(/C=C/C=N/Nc2nc3ccccc3s2)cc1 | 3.6% | 5.1% | . | 2.7%
Cc1cccn2c(=O)c3cc(C(=O)NCCc4ccccc4)c(=N)n(CCCn4ccnc4)c3nc12 | 11.2µM*[quencher] | 25.1µM* | 7.2 | 11.2µM*
O=c1c(CCc2ccccc2)nc2cnc(N3CCNCC3)nc2n1-c1ccccc1 | . | . | 1.5 | .
COc1cc(C)c(C)cc1S(=O)(=O)Nc1cccc(-c2ccc(N3CCOCC3)nn2)c1 | -5.9% | 3.1% | . | 7.6%
CCN(CC)C(=O)C1CCCN(C(=O)Nc2ccc3nsnc3c2)C1 (configuration not stated) | -20.4% | ? | 3.5 | 14.1µM*
COc1ccc(C(=O)NCCn2cc(SCC(=O)Nc3ccc(C)cc3)c3ccccc32)cc1 | ? | -15.0% | . | ?
CCn1cc(C(=O)N2CCN(c3ccccc3)CC2)c(=O)c2cc(S(=O)(=O)N3CCC(C)CC3)ccc21 | -10.8% | -1.3% | . | -9.1%
CCN(CC)c1cc(C)c2cc(NC(=O)/C=C/c3cc(OC)c(OC)c(OC)c3)ccc2n1 | ? | 8.6% | . | 4.47µM*
CC(C)[C@@H](CC(=O)N[C@@H]1CCCC[C@H]1C(=O)N[C@H](CC(=O)N[C@@H](CCC(=O)O)CC(=O)O)Cc1c[nH]c2ccccc12)NC(=O)C[C@H](Cc1c[nH]c2ccccc12)NC(=O)[C@@H]1CCCC[C@H]1N | -10.1% | -2.3% | 1.3 | -7.6%
CCOc1ccccc1N(C)C(=O)c1cc(S(=O)(=O)NCCc2ccc(Cl)cc2)ccc1F | -11.9% | 12.5% | . | -4.1%
COc1ccc(C2C(C(C)=O)=C(C)N=c3s/c(=C\c4ccco4)c(=O)n32)c(OC)c1 (configuration not stated) | ? | -6.2% | -4.4 | 12.6µM*
O=C(O)CC1S/C(=N/N=C/c2ccc(-c3ccc(Cl)c([N+](=O)[O-])c3)o2)NC1=O (configuration not stated) | -17.6% | 0.0% | 9.6 | 7.08µM*
COc1ccc(C(=O)N/N=C/c2cc3ccccc3[nH]c2=S)cc1 | ? | -6.8% | 0.6 | 3.98µM*
CCNC(=S)Nc1cc(OCC)c(N2CCOCC2)cc1OCC | -6.8% | -3.0% | -6.7 | -5.7%
COc1cc(CN2CCCC(C(=O)c3ccc4c5c(cccc35)CC4)C2)cc(OC)c1O (configuration not stated) | ? | ? | -38.8* | 28.2µM*
Cc1ccc(Cn2c(SCc3ccc(C(=O)N4CCCCC4)cc3)nc3ccncc32)cc1 | -8.4% | -1.0% | . | -4.7%
O=[N+]([O-])c1cccc(C=Nc2cccc3ccccc23)c1O | . | . | -13.6 | .
COc1ccc(C(=O)NCCn2cc(SCC(=O)Nc3ccc(F)cc3)c3ccccc32)cc1 | 14.1µM*[quencher] | ? | . | ?
O=C(Nc1ccon1)c1ccc(N2CCCCC2)c([N+](=O)[O-])c1 | -16.3% | -1.7% | 0.2 | ?
COc1ccc(CCNC(=O)c2cc(Nc3ccccc3)nc3ccccc23)cc1OC | ? | ? | . | -9.2%
CC1(C)Cc2ccccc2C2=C(C(=O)N3CCCCCC3)C(=O)C(=O)N21 | 3.3% | 0.7% | -42.5* | -1.5%
CCN(CC)S(=O)(=O)c1ccc2c(c1)c(=O)c(C(=O)N1CCN(c3ccccc3OC)CC1)cn2C | -8.7% | 1.6% | . | -6.5%
CSCC[C@H](NC(=O)[C@H](CC(C)C)NC(=O)[C@H](Cc1c[nH]c2ccccc12)NC(=O)[C@H](CCC(N)=O)NC(=O)[C@@H](NC(=O)[C@H](Cc1ccccc1)NC(=O)[C@H](CC(=O)O)NC(=O)[C@H](CCC(N)=O)NC(=O)[C@H](C)NC(=O)[C@H](CCCNC(=N)N)NC(=O)[C@H](CCCNC(=N)N)NC(=O)[C@H](CO)NC(=O)[C@H](CC(=O)O)NC(=O)[C@H](CC(C)C)NC(=O)[C@H](Cc1ccc(O)cc1)NC(=O)[C@H](CCCCN)NC(=O)[C@H](CO)NC(=O)[C@H](Cc1ccc(O)cc1)NC(=O)[C@H](CC(=O)O)NC(=O)[C@H](CO)NC(=O)[C@@H](NC(=O)[C@H](Cc1ccccc1)NC(=O)[C@@H](NC(=O)CNC(=O)[C@H](CCC(N)=O)NC(=O)[C@H](CO)NC(=O)[C@@H](N)Cc1cnc[nH]1)[C@@H](C)O)[C@@H](C)O)C(C)C)C(=O)N[C@@H](CC(N)=O)C(=O)N[C@H](C(=O)O)[C@@H](C)O | . | . | 2.6 | .
